Test results as given in PubChem BioAssay (EPA / NIEHS).
Activity calls are given as the source filed them. Rule for the calls: active = hit-call score of the fitted dose curve at least 0.9, where 1 is the maximum; inactive = score below 0.9.

What follows are molecules tested on Bcl-2 (BAD) gene, BAD (gene 572) (assay: LTEA_HepaRG_BAD: Life Technologies and Expression Analysis (LTEA) Assay for Bcl-2 (BAD) gene using HepaRG (AID 2283469)). Conditions: mRNA level, 48 h; actives raise or lower the signal.
In short: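 Differentiated HepaRG cells were exposed in duplicate in 0.5% DMSO for 48 h to eight-point half-log concentrations up to 100 uM. BAD mRNA was measured by Fluidigm TaqMan qRT-PCR, normalized to ACTB, GAPDH and POLR2A, and fitted bidirectionally against DMSO.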

Row | SMILES | outcome | AC50
1 | CNC(=O)Oc1cccc2ccccc12 | inactive | 
2 | CCSC(=O)N1CCCCCC1 | inactive | 
3 | COc1ccc(-c2ccccc2)cc1NNC(=O)OC(C)C | inactive | 
4 | CC(C)=CC1C(C(=O)OCc2coc(Cc3ccccc3)c2)C1(C)C (configuration not stated) | inactive | 
5 | OC(c1ccc(Cl)cc1)(c1ccc(Cl)cc1)C(Cl)(Cl)Cl |  | 70.1 µM (active)
6 | COC(=O)NS(=O)(=O)c1ccc(N)cc1 | inactive | 
7 | CC(C)Oc1cccc(NC(=O)c2ccccc2C(F)(F)F)c1 | inactive | 
8 | CS(=O)(=O)c1cc(C(F)(F)F)ccc1C(=O)c1cnoc1C1CC1 | inactive | 
9 | CCOP(=O)(OCC)Oc1nc(Cl)c(Cl)cc1Cl | inactive | 
10 | CCOP(=S)(OCC)Oc1nc(Cl)n(C(C)C)n1 | inactive | 
11 | CCOc1nc(F)cc2nc(S(=O)(=O)Nc3c(Cl)cccc3Cl)nn12 | inactive | 
12 | COP(=S)(OC)SCn1nnc2ccccc2c1=O | inactive | 
13 | CNC(=O)N(C)c1nnc(C(C)(C)C)s1 | inactive | 
14 | Clc1nc(Cl)nc(Nc2ccccc2Cl)n1 | inactive | 
15 | Nc1c(Cl)c(Cl)nc(C(=O)O)c1Cl | inactive | 
16 | Nc1c(Cl)c(F)nc(OCC(=O)O)c1Cl | inactive | 
17 | CC1(C)CCC(=Cc2ccc(Cl)cc2)C1(O)Cn1cncn1 (configuration not stated) | inactive | 
18 | CSC(=O)c1c(C(F)F)nc(C(F)(F)F)c(C(=O)SC)c1CC(C)C | inactive | 

Row | SMILES | outcome | AC50
19 | CCCCC(C#N)(Cn1cncn1)c1ccc(Cl)cc1 (configuration not stated) | inactive | 
20 | O=C(O)c1c(Cl)ccc2cc(Cl)cnc12 | inactive | 
21 | O=P(O)(O)CCCl | inactive | 
22 | Cc1cnc(C2=NC(C)(C(C)C)C(=O)N2)c(C(=O)O)c1 (configuration not stated) | inactive | 
23 | CCOC(=O)C(C)OC(=O)c1cc(Oc2ccc(C(F)(F)F)cc2Cl)ccc1[N+](=O)[O-] (configuration not stated) | inactive | 
24 | COC(=O)N(C(=O)N1CO[C@@]2(C(=O)OC)Cc3cc(Cl)ccc3C2=N1)c1ccc(OC(F)(F)F)cc1 | inactive | 
25 | CC1(C)C(C=C(Cl)Cl)C1C(=O)OC(C#N)c1cccc(Oc2ccccc2)c1 (configuration not stated) | inactive | 
26 | Cc1cc(C)nc(Nc2ccccc2)n1 | inactive | 
27 | O=c1n(Cl)c(=O)n(Cl)c(=O)n1Cl | inactive | 
28 | CO/N=C(/C1=NOCCO1)c1ccccc1Oc1ncnc(Oc2ccccc2Cl)c1F | inactive | 
29 | COCC(=O)N(c1c(C)cccc1C)C(C)C(=O)OC (configuration not stated) | inactive | 
30 | C=CCOC(=O)C(C)(C)OC(=O)c1cc(-n2c(=O)cc(C(F)(F)F)n(C)c2=O)ccc1Cl | inactive | 
31 | COC(=O)c1c(C(F)F)nc(C(F)(F)F)c(C2=NCCS2)c1CC(C)C | inactive | 
32 | CN=C=S | inactive | 
33 | CC(C)NC(=O)N1CC(=O)N(c2cc(Cl)cc(Cl)c2)C1=O | inactive | 
34 | COc1cc(OC)nc(NC(=O)NS(=O)(=O)c2ncccc2OCC(F)(F)F)n1 | inactive | 
35 | COP(=O)(OC)O/C(C)=C/C(=O)N(C)C | inactive | 
36 | CCOc1cc(C(C)(C)C)ccc1C1COC(c2c(F)cccc2F)=N1 (configuration not stated) | inactive | 

Each molecule was assayed on Bcl-2 (BAX) gene, BAX (gene 581) (assay: LTEA_HepaRG_BAX: Life Technologies and Expression Analysis (LTEA) Assay for Bcl-2 (BAX) gene using HepaRG (AID 2283470)). Conditions: mRNA level, 48 h; actives raise or lower the signal.
In short: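 Differentiated human HepaRG cells, plated 48 h then switched to serum-free induction medium, were exposed 48 h to 8 half-log concentrations up to 100 uM in 0.5% DMSO; BAX mRNA measured by qRT-PCR, normalized to ACTB, GAPDH, POLR2A.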

Row | SMILES | outcome | AC50
37 | CNC(=O)Oc1cccc2ccccc12 | inactive | 
38 | CCSC(=O)N1CCCCCC1 | inactive | 
39 | COc1ccc(-c2ccccc2)cc1NNC(=O)OC(C)C | inactive | 
40 | CC(C)=CC1C(C(=O)OCc2coc(Cc3ccccc3)c2)C1(C)C (configuration not stated) | inactive | 
41 | OC(c1ccc(Cl)cc1)(c1ccc(Cl)cc1)C(Cl)(Cl)Cl |  | 78.2 µM (active)
42 | COC(=O)NS(=O)(=O)c1ccc(N)cc1 | inactive | 
43 | CC(C)Oc1cccc(NC(=O)c2ccccc2C(F)(F)F)c1 | inactive | 
44 | CS(=O)(=O)c1cc(C(F)(F)F)ccc1C(=O)c1cnoc1C1CC1 | inactive | 
45 | CCOP(=O)(OCC)Oc1nc(Cl)c(Cl)cc1Cl | inactive | 
46 | CCOP(=S)(OCC)Oc1nc(Cl)n(C(C)C)n1 | inactive | 
47 | CCOc1nc(F)cc2nc(S(=O)(=O)Nc3c(Cl)cccc3Cl)nn12 | inactive | 
48 | COP(=S)(OC)SCn1nnc2ccccc2c1=O | inactive | 
49 | CNC(=O)N(C)c1nnc(C(C)(C)C)s1 | inactive | 
50 | Clc1nc(Cl)nc(Nc2ccccc2Cl)n1 | inactive | 
51 | Nc1c(Cl)c(Cl)nc(C(=O)O)c1Cl | inactive | 
52 | Nc1c(Cl)c(F)nc(OCC(=O)O)c1Cl | inactive | 
53 | CC1(C)CCC(=Cc2ccc(Cl)cc2)C1(O)Cn1cncn1 (configuration not stated) | inactive | 
54 | CSC(=O)c1c(C(F)F)nc(C(F)(F)F)c(C(=O)SC)c1CC(C)C | inactive | 

Row | SMILES | outcome | AC50
55 | CCCCC(C#N)(Cn1cncn1)c1ccc(Cl)cc1 (configuration not stated) | inactive | 
56 | O=C(O)c1c(Cl)ccc2cc(Cl)cnc12 | inactive | 
57 | O=P(O)(O)CCCl | inactive | 
58 | Cc1cnc(C2=NC(C)(C(C)C)C(=O)N2)c(C(=O)O)c1 (configuration not stated) | inactive | 
59 | CCOC(=O)C(C)OC(=O)c1cc(Oc2ccc(C(F)(F)F)cc2Cl)ccc1[N+](=O)[O-] (configuration not stated) | inactive | 
60 | COC(=O)N(C(=O)N1CO[C@@]2(C(=O)OC)Cc3cc(Cl)ccc3C2=N1)c1ccc(OC(F)(F)F)cc1 | inactive | 
61 | CC1(C)C(C=C(Cl)Cl)C1C(=O)OC(C#N)c1cccc(Oc2ccccc2)c1 (configuration not stated) | inactive | 
62 | Cc1cc(C)nc(Nc2ccccc2)n1 | inactive | 
63 | O=c1n(Cl)c(=O)n(Cl)c(=O)n1Cl | inactive | 
64 | CO/N=C(/C1=NOCCO1)c1ccccc1Oc1ncnc(Oc2ccccc2Cl)c1F |  | 31.3 µM (active)
65 | COCC(=O)N(c1c(C)cccc1C)C(C)C(=O)OC (configuration not stated) | inactive | 
66 | C=CCOC(=O)C(C)(C)OC(=O)c1cc(-n2c(=O)cc(C(F)(F)F)n(C)c2=O)ccc1Cl | inactive | 
67 | COC(=O)c1c(C(F)F)nc(C(F)(F)F)c(C2=NCCS2)c1CC(C)C | inactive | 
68 | CN=C=S | inactive | 
69 | CC(C)NC(=O)N1CC(=O)N(c2cc(Cl)cc(Cl)c2)C1=O | inactive | 
70 | COc1cc(OC)nc(NC(=O)NS(=O)(=O)c2ncccc2OCC(F)(F)F)n1 | inactive | 
71 | COP(=O)(OC)O/C(C)=C/C(=O)N(C)C | inactive | 
72 | CCOc1cc(C(C)(C)C)ccc1C1COC(c2c(F)cccc2F)=N1 (configuration not stated) | inactive | 
